High-throughput results (PubChem)
ADAM17 inh – ADAM17 inhibitors, primary screen, biochemical, QFRET; Disintegrin and metalloproteinase domain-containing protein 17 (Homo sapiens), P78536; recombinant ADAM17, EDANS/DABCYL FRET peptide cleavage; inhibition, % at 6.95 µM; 0.83% of 370,000 active;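 active means inhibition above the mean of compounds lying between control limits plus 3 SD, set per campaign, cut at about 8.5% in these data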;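 further: 0% = DMSO-only wells as the low control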
PLC-gamma1 inh – PLC-gamma1 enzyme inhibitors, primary screen, biochemical, fluorescence, purified enzyme. 1-phosphatidylinositol 4,5-bisphosphate phosphodiesterase gamma-1 (Homo sapiens), P19174. fluorogenic substrate. inhibition, % at 12.2 µM. 0.84% of 370,000 active
Target sequence (P19174 whole entry, looked up): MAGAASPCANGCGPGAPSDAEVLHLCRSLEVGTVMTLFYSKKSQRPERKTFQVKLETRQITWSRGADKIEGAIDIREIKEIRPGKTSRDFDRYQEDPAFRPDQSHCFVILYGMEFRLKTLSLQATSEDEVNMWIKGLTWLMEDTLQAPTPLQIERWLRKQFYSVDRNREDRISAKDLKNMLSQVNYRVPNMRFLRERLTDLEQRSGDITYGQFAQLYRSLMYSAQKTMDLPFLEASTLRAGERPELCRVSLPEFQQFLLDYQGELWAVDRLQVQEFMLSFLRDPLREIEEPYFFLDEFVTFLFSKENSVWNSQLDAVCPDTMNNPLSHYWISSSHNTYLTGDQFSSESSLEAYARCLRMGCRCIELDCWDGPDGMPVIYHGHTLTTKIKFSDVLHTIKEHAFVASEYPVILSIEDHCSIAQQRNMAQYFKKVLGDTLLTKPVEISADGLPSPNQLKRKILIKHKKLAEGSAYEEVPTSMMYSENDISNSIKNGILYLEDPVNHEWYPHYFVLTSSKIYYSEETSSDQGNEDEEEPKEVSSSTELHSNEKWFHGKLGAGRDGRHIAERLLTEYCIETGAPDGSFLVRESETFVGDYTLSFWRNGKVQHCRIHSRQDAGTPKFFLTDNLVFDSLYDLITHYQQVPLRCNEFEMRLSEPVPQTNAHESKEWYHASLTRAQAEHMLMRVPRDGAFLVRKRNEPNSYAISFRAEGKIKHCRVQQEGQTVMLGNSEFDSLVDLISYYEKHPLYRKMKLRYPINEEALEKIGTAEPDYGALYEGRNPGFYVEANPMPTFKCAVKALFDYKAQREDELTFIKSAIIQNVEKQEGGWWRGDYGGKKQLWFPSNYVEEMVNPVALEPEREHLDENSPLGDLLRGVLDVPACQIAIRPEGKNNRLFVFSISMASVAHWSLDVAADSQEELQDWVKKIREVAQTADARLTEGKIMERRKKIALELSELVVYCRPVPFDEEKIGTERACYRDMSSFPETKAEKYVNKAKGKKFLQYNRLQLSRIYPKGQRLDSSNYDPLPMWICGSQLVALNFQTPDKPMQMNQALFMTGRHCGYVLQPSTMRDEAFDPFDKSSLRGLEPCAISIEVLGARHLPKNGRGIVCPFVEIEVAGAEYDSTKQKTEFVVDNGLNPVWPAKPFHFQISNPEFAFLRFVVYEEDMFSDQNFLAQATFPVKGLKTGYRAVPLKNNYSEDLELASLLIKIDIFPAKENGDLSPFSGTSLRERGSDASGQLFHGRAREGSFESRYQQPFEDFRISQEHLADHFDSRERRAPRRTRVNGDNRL
ADAM10 inh – human ADAM10 inhibitors, primary screen, biochemical, QFRET, HTS | Disintegrin and metalloproteinase domain-containing protein 10 (Homo sapiens), O14672 | recombinant ADAM10, EDANS/DABCYL FRET peptide cleavage, 3 h | inhibition, % at 7 µM | 0.62% of 370,000 active | AID 720582, 2013;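 active means inhibition above a per-campaign cutoff equal to the mean of compounds falling between control-based bounds plus 3 SD, cut at about 20% in these data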;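 further: 0% = DMSO wells while the 100% control is not disclosed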
proKLK7 act – proKLK7 zymogen activators, primary screen, biochemical, fluorescence intensity. purified proKLK7, EDANS-DABCYL substrate fluorescence; 100% is mature enzyme control, 0% vehicle. activation, % at 7 µM. 0.9% of 370,000 active;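 active means activation above the mean of all tested compounds plus 3 SD, computed per campaign excluding outliers beyond control limits, cut at about 13% in these data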
PLCb3 inh – human PLC-beta3 inhibitors, primary screen, biochemical, fluorescence; 0.18% of 370,000 active; inhibition, % at 12.2 µM; AID 720704, 2013; Purified PLC-beta3, fluorogenic substrate; 1-phosphatidylinositol 4,5-bisphosphate phosphodiesterase beta-3 (Homo sapiens), Q01970; in the data active means inhibition above about 11%;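 further: 0% = median of compound wells on plate and 100% = full blocker control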
HGIII-sPLA2 inh – human group III sPLA2 inhibitors, primary screen, biochemical, QFRET, BODIPY PC-A2 liposome substrate. QFRET BODIPY PC-A2 liposome hydrolysis, fluorescence. inhibition, % at 12.2 µM. 0.56% of 370,000 active;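 active means inhibition above mean plus 3 SD of compounds lying within the high and low control bounds, cut at about 19% in these data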;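 further: 0% = median of test compound wells and 100% = no enzyme DMSO wells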
PLCg1 ctr – PLC-gamma1 enzyme inhibitors, counter-screen for PLC-beta3 inhibitor project, biochemical, fluorescence | shares compounds with PLC-gamma1 inh | purified PLC-gamma1, fluorogenic substrate | inhibition, % at 12.3 µM | 3.1% of 3,300 active
PLCb3 confirm – PLC-beta3 inhibitor confirmation, biochemical, fluorescence, purified enzyme; fluorogenic substrate fluorescence; inhibition, % at 12.3 µM; AID 743261, 2014; shares compounds with PLC-gamma1 inh; 1% of 3,300 active; in the data active means inhibition above about 11%
sPLA2 confirm – human group III sPLA2 inhibitors, confirmation, biochemical, QFRET, triplicate; shares compounds with HGIII-sPLA2 inh; recombinant hGIII-sPLA2, BODIPY PC-A2 QFRET fluorescence; inhibition, % at 12.2 µM; 34% of 2,000 active;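 active means mean inhibition across triplicates above the hit cutoff set in the earlier primary screen, cut at about 19% in these data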;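 further: 0% = enzyme with DMSO and 100% = DMSO wells lacking enzyme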
BODIPY interf – 535nm fluorescence optical interference, confirmation, artefact control for HGIII-sPLA2 inhibitor project, biochemical, QFRET | 8.5% of 2,000 active | AID 743282, 2014 | inhibition, % at 12.2 µM | shares compounds with HGIII-sPLA2 inh | BODIPY FL product fluorescence interference;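 active means average inhibition above the solvent-only control mean plus 3 SD, cut at about 6% in these data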;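 further: 0% = DMSO with substrate plus product and 100% = DMSO with substrate alone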
An asterisk follows results filed as active; nt = no result shown. An excerpt weighted towards active compounds, which were near 3.4% of everything screened. Unless noted, no stated cut-off is given here; in the data, active means inhibition above about 9.5%; inactive means the rest.

SMILES	ADAM17 inh	PLC-gamma1 inh	ADAM10 inh	proKLK7 act	PLCb3 inh	HGIII-sPLA2 inh	PLCg1 ctr	PLCb3 confirm	others
NS(=O)(=O)c1nc[nH]c1[N+](=O)[O-]	1	11*	-1	0	-2	5	2	-5
C[C@H](Cc1ccc(OCC(=O)O)cc1)NC[C@H](O)c1cccc(Cl)c1	-2	-1	-5	-1	1	0	nt	nt
COc1cc(C(c2c(C)[nH]n(-c3ccccc3)c2=O)c2c(C)[nH]n(-c3ccccc3)c2=O)cc(OC)c1OC	3	22*	10	0	-24	-2	2	0
CN1CCCC1c1ccc(=O)[nH]c1 (configuration not stated)	-3	-1	-15	0	0	4	nt	nt
CCOC(=O)c1c(/N=C/c2c(O)n(-c3cccc(C)c3)c(=O)[nH]c2=O)sc2c1CCCC2	-5	-4	-8	0	-9	20*	nt	nt	sPLA2 confirm=13;BODIPY interf=-4
O=[N+]([O-])c1ccc(N2CCNCC2)cc1N1CCCCCC1	-4	8	7	-1	8	36*	nt	nt	sPLA2 confirm=17;BODIPY interf=-12
COc1ccccc1-n1c(-c2ccoc2)nc2ccccc2c1=O	4	8	8	0	11*	7	-3	-7
O=[N+]([O-])c1ccc(NCCO)c2ncccc12	-3	-2	-2	0	-2	22*	nt	nt	sPLA2 confirm=4;BODIPY interf=-1
CN(C)CC#CCC(O)(c1ccccc1)C1CCCC1 (configuration not stated)	5	6	7	0	13*	-23	-8	-3
COc1ccccc1OCCCn1cc(C(=O)C2CC2)c2ccccc21	0	-1	6	0	-8	-13	nt	nt
Cc1ccc(OCC(=O)N2CCN(CC3CC4C=CC3C4)CC2)cc1 (configuration not stated)	-6	0	3	0	-1	-3	nt	nt
O=C1CC(=O)N(Cc2ccccc2)C(=O)N1	-2	16*	-2	-1	2	-6	-2	-2
CCCCOc1ccc(CCN)cc1Cl	3	4	6	0	7	3	nt	nt
CCOC(=O)c1sc(/N=C/c2c(O)n(-c3ccccc3)c(=O)[nH]c2=O)c(C#N)c1C	-9	-12	-31	0	-17	-10	nt	nt
CC12CC[C@H]3[C@@H](CCC4(O)C[C@H](O)CCC34/C=N/NC(=O)c3ccccc3F)C1(O)CCC2C1=CC(=O)OC1 (some centres not stated)	7	13*	10	0	8	5	-9	-4
CCN1CCN(Cc2cccnc2)CC1	4	9.7*	17	0	2	4	-6	-3
O=c1[nH]c(=S)n(Cc2ccc(F)cc2)c(O)c1C=NCC1CCCO1 (configuration not stated)	-2	3	-7	0	0	0	nt	nt
Cc1ncc(CN2CCCC(C(=O)c3ccc(C(C)(C)C)cc3)C2)s1 (configuration not stated)	2	-2	12	-1	2	-6	nt	nt
CN(C)[C@@H]1C(=O)C(C(N)=O)=C(O)[C@@]2(O)C(=O)C3=C(O)c4c(O)cccc4[C@@](C)(O)C3C[C@@H]12 (some centres not stated)	0	-100	0	-1	-106	-9	nt	nt
COC(=O)C(O)(c1ccc(NC(=S)NC(=O)c2ccc(Cl)cc2Cl)cc1)C(F)(F)F (configuration not stated)	7	1	16	0	-2	-10	nt	nt
FC(F)(F)c1ccc(CNCCc2ccc3c(c2)OCO3)cc1	6	11*	1	0	-4	0	-2	1
Cc1cccc(CS(=O)(=O)Cc2ccc(C(=O)N3CCC4(CC3)OCCO4)o2)c1	5	14*	6	0	11*	-1	-6	-3
CCn1c(=O)cc(OCC(=O)N2CCC3(CC2)OCCO3)c2ccccc21	0	2	-2	0	7	0	nt	nt
Cc1cc(NC(=O)CCl)nn1C	5	13*	4	0	3	5	-6	-3
O=c1[nH]c(=S)n(Cc2ccc(F)cc2)c(O)c1C=NCc1cccnc1	-4	11*	-5	-1	0	6	-1	0
SMILES	ADAM17 inh	PLC-gamma1 inh	ADAM10 inh	proKLK7 act	PLCb3 inh	HGIII-sPLA2 inh	PLCg1 ctr	PLCb3 confirm	others
O=c1[nH]c2ccccc2c(=O)n1-c1ccc(Cl)cc1Cl	-6	0	-11	-3	11*	1	-6	14*
CC(=NCCc1ccccc1)c1c(O)n(C)c(=O)n(C)c1=O	2	6	5	0	5	1	nt	nt
O=C1NCN(c2ccccc2)C12CCN(C(CCc1ccccc1)c1nnnn1C1CCCCC1)CC2 (configuration not stated)	-2	0	-5	1	1	-3	nt	nt
CC(C)C(=O)N1CCN(CCN=Cc2c(O)n(C)c(=O)n(C)c2=O)CC1	7	11*	14	0	4	10	-1	0
COc1cc(CN=Cc2c(O)n(C(C)(C)C)c(=O)[nH]c2=O)cc(OC)c1	0	2	4	0	-4	-4	nt	nt
CC(=NCc1cccnc1)c1c(O)n(-c2ccc(Cl)cc2)c(=O)[nH]c1=O	-3	-1	-2	0	-5	0	nt	nt
CCCCc1ccc2[nH]cc(CCN)c2c1	-4	3	5	0	2	30*	nt	nt	sPLA2 confirm=8;BODIPY interf=-14
CC1OC(OC2CC(O)C3(CO)C4C(O)CC5(C)C(C6=CC(=O)OC6)CCC5(O)C4CCC3(O)C2)C(O)C(O)C1O (configuration not stated)	-3	9	-23	0	-3	28*	nt	nt	sPLA2 confirm=4;BODIPY interf=-6
O=C1CN=C(c2ccccc2)c2c(sc3c2CCCC3)N1	-6	11*	-7	0	-8	11	9	-2
